SMILES strings stand for the structures. Active and inactive are the calls of the source. Rule for the calls: active = hit-call score of the fitted dose curve at least 0.9, where 1 is the maximum; inactive = score below 0.9.

Chain of rat CYP2A1, Cyp2a1 (gene 24894) (P11711 whole entry, looked up): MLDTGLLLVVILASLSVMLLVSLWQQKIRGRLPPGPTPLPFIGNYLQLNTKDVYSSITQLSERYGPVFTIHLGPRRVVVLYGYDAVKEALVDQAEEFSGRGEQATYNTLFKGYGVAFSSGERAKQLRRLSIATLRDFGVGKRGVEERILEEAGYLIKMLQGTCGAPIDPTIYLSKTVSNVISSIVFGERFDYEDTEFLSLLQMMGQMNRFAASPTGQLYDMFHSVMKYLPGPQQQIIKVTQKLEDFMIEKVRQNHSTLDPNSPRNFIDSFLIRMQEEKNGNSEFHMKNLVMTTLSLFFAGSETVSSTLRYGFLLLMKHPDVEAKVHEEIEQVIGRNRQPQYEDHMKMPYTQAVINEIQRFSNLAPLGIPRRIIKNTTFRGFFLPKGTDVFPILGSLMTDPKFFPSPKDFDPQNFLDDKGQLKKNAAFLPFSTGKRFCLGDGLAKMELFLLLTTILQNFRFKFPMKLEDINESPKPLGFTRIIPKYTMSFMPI

The target in the test is rat CYP2A1, Cyp2a1 (gene 24894) (UniProt P11711). Put plainly: NVS_ADME_rCYP2A1: NovaScreen (NVS) CYP450-related Enzyme Activity (ADME) Assay for rat CYP2A1 (AID 2283114). On the procedure:
NVS_ADME_rCYP2A1 is a biochemical, single-readout assay that uses extracted gene-proteins in a cell-free assay. Measurements were taken 0.75 hour after chemical dosing in a 96-well plate.NVS_ADME_rCYP2A1 is one of one assay component(s) measured or calculated from the NVS_ADME_rCYP2A1 assay. It is designed to make measurements of enzyme activity, a form of enzyme reporter, as detected with fluorescence intensity signals by Fluorescence technology.Data from the assay component NVS_ADME_rCYP2A1 was analyzed into 1 assay endpoint. This assay endpoint, NVS_ADME_rCYP2A1, was analyzed in the positive analysis fitting direction relative to Acetonitrile as the negative control and baseline of activity. Using a type of enzyme reporter, loss-of-signal activity can be used to understand changes in the enzymatic activity as they relate to the gene Cyp2a1. Furthermore, this assay endpoint can be referred to as a primary readout, because this assay has produced multiple assay endpoints where this one serves a enzymatic activity function. To generalize the intended target to other relatable targets, this assay endpoint is annotated to the cyp intended target family, where the subfamily is xenobiotic metabolism.
Binding assays used specific radioligands (tritiated, iodinated) with non-radioactive competitive displacement ligands in agonist or antagonist protocols (as indicated) and various reference compounds and inhibitors to titrate specific binding to receptors and transporters. Most enzyme assays (CYPs, kinases, phosphatases, proteases, HDACs) used recombinant protein and specific substrates (fluorescence mostly, some colorimetric and radioactive) and inhibitors, followed by a biochemical separation of substrate and product. All assays for the biochemical HTS were initially run in duplicate at a single concentration (10 uM for CYP450 assays and 25 uM for all others). Assay-chemical combinations meeting a pre-defined threshold (e.g., 30% inhibition and other criteria defined below) were then run in singleton concentration-response format with maximum concentration of 20 uM for CYPs and 50 uM for all others. Each assay was run with positive and negative controls, and concurrent controls on every plate. The follow-up (secondary) screen tested active chemical-pairs in concentration series, as well as a few additional assays not tested in the primary screen, some selected negative inactives, and several cases re-run in the concentration series for confirmatory purposes.
On to `CCOC(=O)C(Cl)Cc1cc(-n2nc(C)n(C(F)F)c2=O)c(F)cc1Cl` (stereo not drawn), for which the result was inactive.
Still for that read-out and setting: as for `N#CC(CCc1ccc(Cl)cc1)(Cn1cncn1)c1ccccc1` (stereo not drawn), the entry is “inactive”.
Broadly, the AC50 is the midpoint of the concentration-response curve, whichever way the signal moves. As to `CCCN(CCC)c1c([N+](=O)[O-])cc(S(N)(=O)=O)cc1[N+](=O)[O-]`, the concentration at half-maximal activity (AC50) was 2.62 µM (active).
Same read-out and setting: the figure for `CC1COC(Cn2cncn2)(c2ccc(Oc3ccc(Cl)cc3)cc2Cl)O1` (stereo not drawn) is 0.14 µM (active); for `OC(c1ccc(Cl)cc1)(c1cncnc1)c1ccccc1Cl` (stereo not drawn) it is 4.33 µM (active).
Same read-out and setting: the figure for `CC1=C(C(=O)Nc2ccccc2)SCCO1` is 6.72 µM (active).
Turning to `COc1ccc(C(c2ccc(OC)cc2)C(Cl)(Cl)Cl)cc1`, the result was inactive.
Consider `CCOP(=S)(OCC)SCn1c(=O)oc2cc(Cl)ccc21`, for which the AC50 is 3.22 µM (active).
With `COC(=O)c1ccccc1C(=O)OC`, the compound was called inactive.
On to `CN(C)C(=S)SSC(=S)N(C)C`, for which the AC50 was 2.83 µM (active).
The same measure, in the same setting: as for `Cc1ccc(-c2c(Cl)nc(C#N)n2S(=O)(=O)N(C)C)cc1`, the figure is 7.38 µM (active).
Take `CO/C=C(/C(=O)OC)c1ccccc1Oc1cc(Oc2ccccc2C#N)ncn1`: the AC50 is 3.83 µM (active).
The same measure, in the same setting: the figure for `CCOC(=O)CC(SP(=S)(OC)OC)C(=O)OCC` (stereo not drawn) is 5.52 µM (active).

The values are drawn from PubChem BioAssay (EPA / NIEHS).
